This is an account of results in the supplement of paper PMC8728848.

The full list was thinned out, with the strongest signals kept by preference.

Holding throughout (assay): glycan array binding signal (z-score within array); higher = stronger binding
Holding throughout (settings): glycan notation: IUPAC condensed, linker removed

Assay [1] has as its target Fuc(a1-2)Gal(b1-3)GalNAc(b1-3)Gal. A digest of the protocol:
(§1)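 From the Consortium for Functional Glycomics database, 3228 arrays were curated, keeping only those whose protein sequence was available. Binding is given as a within-array Z-score averaged across arrays sharing a protein sequence and across linkers. Negative Z-scores can be read as non-binding.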

In assay [2] the target is Fuc(a1-2)Gal(b1-3)GalNAc(b1-4)[Neu5Ac(a2-3)]Gal(b1-4)Glc. A digest of the protocol:
as §1

A further assay deals with Fuc(a1-2)Gal(b1-4)GlcNAc. A digest of the protocol:
as §1

The next assay concerns the target Fuc(a1-2)[Gal(a1-3)]Gal. A digest of the protocol: as §1
Assay [3] concerns the target Fuc(a1-2)[GalNAc(a1-3)]Gal(b1-4)[Fuc(a1-3)]GlcNAc. An outline of the steps:
as §1

Assay [4] concerns the target Fuc(a1-2)[GalNAc(a1-4)]Gal(b1-4)GlcNAc. A digest of the protocol:
as §1

A further assay has as its target Gal(a1-2)Gal. A digest of the protocol:
as §1

Assay [5] deals with Gal(b1-3)[Fuc(a1-4)]GlcNAc(b1-3)Gal(b1-4)[Fuc(a1-3)]GlcNAc. An outline of the steps:
as §1

In assay [6] the target is Gal(b1-4)GlcNAc(b1-3)Gal(b1-4)GlcNAc(b1-3)Gal(b1-4)GlcNAc. A digest of the protocol:
as §1

In assay [7] the target is Gal(b1-4)GlcNAc(b1-6)Gal(b1-4)GlcNAc(b1-6)GalNAc. A digest of the protocol:
as §1

Assay [8] has as its target Gal(b1-4)GlcNAc(b1-6)GalNAc. An outline of the steps:
as §1

In another assay the target is Gal3S(b1-3)GalNAc. An outline of the steps: as §1
Another assay deals with Gal3S(b1-4)Glc6S. An outline of the steps: as §1
A further assay has as its target Gal3S(b1-4)GlcNAc6S. An outline of the steps: as §1
A further assay deals with Gal3S6S(b1-4)GlcNAc6S. An outline of the steps:
as §1

The next assay has as its target Gal4S6S(b1-4)GlcNAc. A digest of the protocol: as §1
For the next assay, the target named is Gal6S(b1-4)Glc6S. A digest of the protocol: as §1
In another assay the target is GlcA(b1-3)Gal. An outline of the steps:
as §1

Assay [9] concerns the target GlcNAc(b1-2)Man(a1-3)[GlcNAc(b1-2)Man(a1-6)]Man(b1-4)GlcNAc(b1-4)GlcNAc. An outline of the steps:
as §1

Assay [10] addresses GlcNAc(b1-4)GlcNAc(b1-4)GlcNAc(b1-4)GlcNAc(b1-4)GlcNAc(b1-4)GlcNAc. An outline of the steps:
as §1

A further assay concerns the target GlcNAc(b1-6)GalNAc. A digest of the protocol:
as §1

The target in assay [11] is Man(a1-2)Man(a1-3)[Man(a1-6)]Man(a1-6)[Man(a1-2)Man(a1-3)]Man(b1-4)GlcNAc(b1-4)GlcNAc. A digest of the protocol:
as §1

Assay [12] deals with Neu5Ac(a2-3)Gal(b1-3)GalNAc(b1-3)Gal(b1-4)GlcNAc. An outline of the steps:
as §1

For assay [13], the target named is Neu5Ac(a2-3)Gal(b1-4)[Fuc(a1-3)]GlcNAc(b1-3)Gal. A digest of the protocol: as §1
Assay [14] concerns the target Neu5Ac(a2-3)[Neu5Ac(a2-6)]GalNAc. An outline of the steps:
as §1

The target of a further assay is Neu5Gc(a2-6)GalNAc. An outline of the steps: as §1
A further assay addresses Fuc(b1-3)GlcNAc. A digest of the protocol:
as §1

The target of a further assay is Gal(a1-3)Gal(b1-4)GlcNAc. A digest of the protocol:
as §1

A further assay deals with Gal(a1-3)GalNAc. An outline of the steps: as §1
Assay [15] addresses Gal(b1-4)GlcNAc(b1-3)GalNAc. An outline of the steps: as §1
Assay [16] addresses GlcNAc(b1-2)Gal(b1-3)GalNAc. An outline of the steps:
as §1

Assay [17] concerns the target GlcNAc(b1-4)GlcNAc(b1-4)GlcNAc. A digest of the protocol: as §1
The target of assay [18] is Neu5Ac(a2-3)Gal(b1-3)GalNAc. An outline of the steps:
as §1

The target of assay [19] is Neu5Ac(a2-3)Gal(b1-3)[Neu5Ac(a2-3)Gal(b1-4)]GlcNAc. An outline of the steps:
as §1

Assay [20] has as its target Neu5Ac(a2-3)Gal(b1-4)[Fuc(a1-3)]GlcNAc(b1-3)Gal(b1-4)[Fuc(a1-3)]GlcNAc(b1-3)Gal(b1-4)[Fuc(a1-3)]GlcNAc. A digest of the protocol:
as §1

The target in assay [21] is Neu5Ac(a2-8)Neu5Ac(a2-8)Neu5Ac. An outline of the steps: as §1
Assay [22] deals with Neu5Gc(a2-3)Gal(b1-3)[Fuc(a1-4)]GlcNAc. An outline of the steps: as §1
The target in a further assay is Neu5Gc(a2-3)Gal(b1-4)Glc. An outline of the steps:
as §1

Assay [23] addresses Fuc(a1-2)Gal(b1-4)[Fuc(a1-3)]GlcNAc. An outline of the steps: as §1
Assay [24] deals with Fuc(a1-2)[Gal(a1-3)]Gal(b1-4)[Fuc(a1-3)]GlcNAc. An outline of the steps: as §1
In assay [25] the target is Gal(b1-3)[Fuc(a1-4)]GlcNAc(b1-3)Gal(b1-4)GlcNAc. A digest of the protocol:
as §1

A further assay deals with Gal3S(b1-4)Glc. An outline of the steps:
as §1

A further assay deals with Gal3S(b1-4)GlcNAc. A digest of the protocol: as §1
Another assay concerns the target Gal3S6S(b1-4)GlcNAc. A digest of the protocol:
as §1

In another assay the target is Gal6S(b1-4)GlcNAc. A digest of the protocol: as §1
Assay [26] addresses GlcNAc(a1-3)Gal(b1-4)GlcNAc. A digest of the protocol:
as §1

The target in assay [27] is GlcNAc(b1-3)[GlcNAc(b1-6)]GalNAc. A digest of the protocol: as §1
Assay [28] deals with GlcNAc(b1-4)[GlcNAc(b1-6)]GalNAc. A digest of the protocol: as §1
In assay [29] the target is Man(a1-2)Man(a1-3)[Man(a1-2)Man(a1-6)]Man(a1-6)[Man(a1-3)[Man(a1-6)]Man(a1-6)]Man(b1-4)GlcNAc(b1-4)GlcNAc. An outline of the steps: as §1
The target in the next assay is Neu5Ac(a2-3)GalNAc. An outline of the steps: as §1
For assay [30], the target named is Neu5Ac(a2-3)GalNAc(b1-4)GlcNAc. A digest of the protocol:
as §1

For assay [31], the target named is Neu5Ac(a2-3)[GalNAc(b1-4)]Gal(b1-4)Glc. A digest of the protocol: as §1
The target of another assay is Neu5Ac(a2-6)Gal(b1-4)Glc. An outline of the steps: as §1
Assay [32] addresses Neu5Gc(a2-3)Gal(b1-4)[Fuc(a1-3)]GlcNAc. A digest of the protocol:
as §1

B1: S100A12 (Homo sapiens), P80511 (protein)
chain: MTKLEEHLEGIVNIFHQYSVRKGHFDTLSKGELKQLLTKELANTIKNIKDKAVIDEIFQGLDANQDEQVDFQEFISLVAIALKAAHYHTHKE
With B1, the “glycan array binding signal (z-score)” value in assay [1] was 1.87; in [2], -0.259; with Fuc(a1-2)Gal(b1-4)GlcNAc, -0.748; with Fuc(a1-2)[Gal(a1-3)]Gal it was -0.758; in assay [3] it was -0.154; in assay [4], -0.766. The “glycan array binding signal (z-score)” value with Gal(a1-2)Gal is 0.006; in [5], -0.056; in assay [6] it was -0.226; in assay [7] it was -0.768; in [8] it was -0.528; with Gal3S(b1-3)GalNAc, 0.207. The “glycan array binding signal (z-score)” value was 2.45 with Gal3S(b1-4)Glc6S; 2.67 with Gal3S(b1-4)GlcNAc6S; 2.83 with Gal3S6S(b1-4)GlcNAc6S; 2.91 with Gal4S6S(b1-4)GlcNAc; 2.19 with Gal6S(b1-4)Glc6S; 0.368 with GlcA(b1-3)Gal. Further, the “glycan array binding signal (z-score)” value was 1.79 in assay [9]; -0.158 in assay [10]; -0.903 in the assay with GlcNAc(b1-6)GalNAc; -0.256 in assay [11]; -0.704 in [12]; -0.943 in assay [13]. For the same molecule, the “glycan array binding signal (z-score)” value is 0.727 in assay [14] and -0.009 with Neu5Gc(a2-6)GalNAc.

B2: Siglec-G (Mus musculus), Q80ZE3 (protein)
chain: MSLLLFLLSFLLDGPQGQMESYFLQVQRIVKAQEGLCIFVPCSFSSPEGKWLNRSPLYGYWFKGIRKPSLSFPVATNNKDKVLEWEARGRFQLLGDISKKNCSLLIKDVQWGDSTNYFFRMERGFERFSFKEEFRLQVEALTQKPDIFIPEVLEPGEPVTVVCLFSWTFNQCPAPSFSWMGDAVSFQESRPHTSNYSVLSFIPGLQHHDTELTCQLDFSRMSTQRTVRLRVAYAPRSLAISIFHDNVSVPDLHENPSHLEVQQGQSLRLLCTADSQPPATLSWVLEDQVLSWSSPVGSRTLALELPWVKAGDSGHYTCQAENRLGSQQHTLDLSVLYPPQDLRVTVSQANRTVLEILRNAISLPVLEGQSLCLVCVTYSNPPANVSWAWVTQTLIPIQSSEPGVLELPLVQREHEGEFTCAAQNPLGAQRISLSLSVHYPPQMSSPSCSWEAKGLHCNCSSRAWPAPSLRWRLGEGLLEGNSSNASFTVTFSSLGPWVNSSLSLLQELGPSLWLSCESWNTHGAQTTSVLLLPDKDSATAFSKGAVLGFGITALLALCLIVVIVKTLQKKGTQEEPSRPKLSRGSTILDYINVVPKTRSLARNWKAEPDAPSRSSPLDTHFPKPKKKQKDPHFTYPGCPDPTSSSQVPVSENNPEELHYAALNFSRLRLQETQDPQDTYSDYTEVRVH
As to B2, the “glycan array binding signal (z-score)” value in assay [1] was -0.186; in the assay with Fuc(b1-3)GlcNAc, 1.54; with Gal(a1-3)Gal(b1-4)GlcNAc, -0.064; with Gal(a1-3)GalNAc, -0.268; in [15], -0.134; in [16], -0.21. Moreover, the “glycan array binding signal (z-score)” value in [17] was -0.138; in assay [18] it was 0.414; in [19] it was 0.903; in assay [20], 1; in assay [21], 1.22; in assay [22], 0.241. For the same molecule, in the assay with Neu5Gc(a2-3)Gal(b1-4)Glc, the “glycan array binding signal (z-score)” value is -0.022.

B3: MAL (Maackia amurensis) (protein)
chain: SDELSFTINNFMPNQGDLLFQGVATVSPTGVLQLTSEENGQPLEYSVGRVLYTAPVRIWDSTTGAVASFSTSFTFVVKAARGASDGLAFFLAPPDSQIPSGSVSKYLGLFNNSNSDSSNQIVAVEFDTYFGHSYDPWDPNYRHIGIDVNGIESIKTVQWDWINGGVAFATITYLAPNKTLIASLVYPSNQTSFIVAASVDLKEILPEWVRVGFSAATGAPKAVETHDVRSWSFTSTLEANSPADVDN
With B3, the “glycan array binding signal (z-score)” value in [1] was -0.382; in assay [23] it was 0.544; in assay [24], -0.348; in [25], -0.428; in assay [5], -0.272; with Gal3S(b1-4)Glc, 4.98. Also, the “glycan array binding signal (z-score)” value was 4.51 with Gal3S(b1-4)Glc6S; 4.96 with Gal3S(b1-4)GlcNAc; 5.35 with Gal3S(b1-4)GlcNAc6S; 0.345 with Gal3S6S(b1-4)GlcNAc; -0.066 in the assay with Gal6S(b1-4)GlcNAc; -0.353 in [26]. Also, the “glycan array binding signal (z-score)” value is -0.374 in [27]; -0.221 in assay [28]; -0.305 in assay [29]; -0.392 with Neu5Ac(a2-3)GalNAc; -0.416 in [30]; -0.394 in assay [31]. Also, the results for the “glycan array binding signal (z-score)” value (in the assay with Neu5Ac(a2-6)Gal(b1-4)Glc; in assay [32]) were 0.057 and -0.371, respectively.
